Pf growth 96h: Primary qHTS for delayed death inhibitors of the malarial parasite plastid, 96 hour incubation; P. falciparum luciferase reporter growth, 96 h; Potency, µM (top dose mostly 28.7 µM), hits mostly inhibitors; 320,000 compounds, 6.9% hits
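96 h incubation, 37 C, 5% CO2, of luciferase-reporter P. falciparum-infected RBCs (2% hematocrit, 0.05% parasitemia final) with test compounds; endpoint luminescence.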
Shiga inhibitor: A qHTS for Small Molecule Inhibitors of Shiga Toxin | Vero cells, Shiga toxin protein synthesis inhibition reporter | inhibition, % at 38.7 µM | 290,000 compounds, 9.2% hits | AID 2315, 2010; in the data active = inhibition mostly above about 28%, no sharp cut-off; inactive = mostly below about 43%
Pf growth 48h: Primary qHTS for delayed death inhibitors of the malarial parasite plastid, 48 hour incubation. P. falciparum luciferase growth in erythrocytes, 48 h. Potency, µM (titrated, usually from 28.7 µM), actives largely listed as inhibitors. 310,000 compounds, 5.9% hits. AID 504832, 2011
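Firefly luciferase activity from engineered P. falciparum reports growth; inhibitors lower the luminescent signal. Cultures contained 2% hematocrit erythrocytes at 0.1% final parasitemia.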
NS1 inh: qHTS Assay for Inhibitors of Influenza NS1 Protein Function. 270,000 compounds, 0.4% hits. Potency, µM (titrated, usually from 46.1 µM); calls by dose curve; note: actives are rising curves; nearly all actives have a fitted effect of over 50% in size
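A cell-based growth assay was used: compounds that relieve NS1-induced slow growth of budding yeast raise OD600. Assay medium was yeast nitrogen base with ammonium sulphate and -URA supplement, pH 6.0, with 2% galactose.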
CHX counter: Cycloheximide Counterscreen for Small Molecule Inhibitors of Shiga Toxin. 300,000 compounds, 12% hits. cell reporter, cycloheximide protein synthesis inhibition counterscreen. max response, %; in the data active = max response mostly above about 13%, no sharp cut-off; inactive = mostly below about 14%; note: read at 38.3 µM for the half of the compounds with a filed dose
Numbers stand for hits; . = inactive; ? = inconclusive; / = not tested or not shown; + = active, no number. Hits are enriched below; roughly 21% of the tested compounds scored in any of these assays. Unless noted, calls come from the whole dose curve; as a rule, active = well fitted inhibition curve with a large enough effect; inconclusive = small, poorly fitted or top-dose-only effect, or another doubt; inactive = no such curve, though single readings can be large or run the other way.

SMILES	Pf growth 96h	Shiga inhibitor	Pf growth 48h	NS1 inh	CHX counter
COc1ccc(-c2nnc3sc(COc4ccccc4)nn23)cc1	.	.	.	.	.
COc1cc(/C=C(\C#N)c2ccccn2)ccc1OCc1ccc(Cl)cc1	5.2µM	.	6.6µM	.	.
O=C(Nc1ccc([N+](=O)[O-])cc1)c1cc(Cl)sc1Cl	?	27.4	.	.	.
O=C(N/N=C/c1cc(O)ccc1[N+](=O)[O-])c1ccc2c(c1)OCCO2	.	.	.	.	14.8
O=C(NC1CCCN(Cc2ccc(Cl)cc2)C1)c1ccccc1C(F)(F)F (configuration not stated)	4.65µM	.	?	.	.
CC(=O)NCCn1c(SCC(=O)NCCC(C)C)nc2ccccc2c1=O	/	.	.	.	.
CCOC(=O)c1cc(C(=O)Nc2ccccc2F)nn1C	.	72.0	/	.	37.2
Cc1ccccc1NC(=S)c1nc2ccccc2[nH]1	.	+	3.3µM	.	42
Cc1ccc(OCCn2nnc3ccccc32)cc1C	?	47.6	.	.	45.1
COC(=O)c1cccc(Cn2c(Cl)c(/C=N/NC(=O)c3ccco3)sc2=O)c1	8.3µM	.	9.3µM	.	18
CCOC(=O)NC(C(Cl)(Cl)Cl)S(=O)(=O)c1ccccc1 (configuration not stated)	.	50	.	.	18
c1cncc(-c2nnc(SCc3nc4ccccc4[nH]3)o2)c1	/	.	.	.	.
C=C(C)CN(CC)Cc1c(C(=O)N(C)CCCC)nc2ccccn12	9.28µM	.	.	.	.
O=C1CN(S(=O)(=O)c2cc(C(=O)O)ccc2Cl)c2ccccc2N1	.	.	.	.	.
NS(=O)(=O)c1ccc(N=Nc2nc3[nH]cnc(=S)c3[nH]2)cc1	/	/	/	.	/
CC(Oc1ccc(F)cc1)C(=O)Nc1cc(S(=O)(=O)N2CCOCC2)ccc1N1CCCC1 (configuration not stated)	?	.	.	.	.
Cc1ccc(OCc2cc(C(=O)N3CCN(C4CCCC4)CC3)no2)cc1C	.	53	.	.	42
Cc1ccc(-c2nn3c(C)nnc3c3ccccc23)cc1S(=O)(=O)NCc1ccco1	.	37	?	.	51
COCCn1c(C)cc(C2=NNC(=Nc3ccc(Cl)cc3Cl)SC2)c1C	?	.	?	.	.
CCC1(c2ccccc2)NC(=O)N(CC(=O)Nc2cccc(S(=O)(=O)N3CCCC3)c2)C1=O (configuration not stated)	.	/	?	/	/
CCNc1nc(NCC)n2c(SCC(=O)Nc3ccc(Br)cc3F)nnc2n1	?	/	12µM	/	/
O=C(NNC(=S)NCc1ccccc1)c1ccc2c(c1)OCO2	.	.	.	.	.
Oc1ccc(Nc2ccnc3cc(Cl)ccc23)cc1	1.9µM	.	1µM	.	.
O=C(CSc1ccccc1)N1CCN(S(=O)(=O)c2ccccc2)CC1	.	.	?	.	.
O=C(NC1CCCCC1)Oc1cc2oc(=O)sc2cc1Cl	?	.	.	.	16.2
SMILES	Pf growth 96h	Shiga inhibitor	Pf growth 48h	NS1 inh	CHX counter
CCNC(=O)CN(c1ccc(CC)cc1)S(C)(=O)=O	.	.	/	.	.
COc1ccc(C(C(=O)NC2CCCCC2)N(C(=O)c2ccco2)c2ccccc2C(C)=O)cc1 (configuration not stated)	?	.	?	.	.
Cc1ccc(NC(=O)CCS(=O)(=O)c2cc3[nH]c(=O)c(=O)[nH]c3cc2C)cc1	4.15µM	.	.	.	.
CCOC(=O)C1=NN(c2ccccc2)C(=O)/C1=C\c1ccc(N(C)C)cc1	.	.	.	.	.
O=C(c1ccccc1)N1CCCC(C(=O)N2CCN(c3ccccc3)CC2)C1 (configuration not stated)	.	.	.	.	.
CC1=C(C(=O)Nc2ccccc2C(=O)NC2CCCCC2)SCCO1	.	.	.	.	.
CCOc1ccc(OCC)c(NC(=O)CN2CCN(c3cccc(C)c3)CC2)c1	.	.	13.1µM	.	.
CN(CC(=O)Nc1ccccc1C(F)(F)F)C(=O)C1CCN(S(=O)(=O)c2ccc3c(c2)OCCO3)CC1	.	/	?	/	/
CN(CC(=O)Nc1ccc(F)cc1)C(=O)COc1ccccc1Cc1ccccc1	5.2µM	/	?	/	/
Cc1cc2ccccc2n1CCNC(=O)c1ccccc1	.	.	.	.	15
O=C(NC1CCCN(Cc2ccc(Cl)cc2)C1)c1c(F)cccc1F (configuration not stated)	?	.	.	.	.
O=S(=O)(c1ccc(N2CCN(S(=O)(=O)c3ccc4c(c3)OCCO4)CC2)nc1)N1CCCC1	.	.	13.1µM	.	.
CCCC(C(=O)NC1CCCC1)N(C(=O)Cn1nnc(-c2ccc(C)o2)n1)c1ccccc1OC (configuration not stated)	/	.	10.4µM	.	.
O=C1c2cccc(Sc3ccccc3)c2C(=O)c2c(Sc3ccccc3)cccc21	?	.	13.1µM	.	.
CS(=O)(=O)Nc1ccc(C(=O)NCC2CCCO2)cc1 (configuration not stated)	?	.	.	.	.
ClCc1nc2ccccc2n1Cc1ccccc1	?	.	6.6µM	.	.
Cc1cccc(OCCOCCSc2ncccn2)c1	.	.	.	.	10
CN1CCC(N(C)S(=O)(=O)c2ccc(NC(=O)COc3cccc(Cl)c3)cc2)CC1	13.1µM	/	9.28µM	/	/
CCN1CCN(C(=O)COCc2cc(-c3ccc4c(c3)OCO4)on2)CC1	.	.	.	.	22
CC(C)(C)c1ccc(OCCC(=O)NC2=NCCS2)cc1	/	.	.	.	12
COc1cccc(C=Nc2ccc(N3CCOCC3)cc2)c1O	?	.	.	.	.
Cc1ccc2oc(C(=O)N(C)Cc3ccc(C)o3)c(C)c2c1	?	52	.	.	27
COc1ccc(Nc2oc(-c3ccc(F)cc3)nc2C#N)cc1	.	73.3	.	.	35.4
CCCCCCCNC(=O)C1(CC2CC(c3ccc(Cl)cc3)=NO2)CCN(C(=O)c2ccccc2)CC1 (configuration not stated)	9.28µM	.	?	.	.
CC(Cc1ccccc1)[n+]1cc(/N=C(\N)[O-])on1 (configuration not stated)	.	.	.	.	.
SMILES	Pf growth 96h	Shiga inhibitor	Pf growth 48h	NS1 inh	CHX counter
O=C(Nc1cccc(-c2nc3ccccc3c(=O)o2)c1)c1ccccc1	?	.	.	/	.
c1ccc2[nH]c(-c3cscn3)nc2c1	.	102.2	.	.	52.9
COc1ccc(NC(=O)C(c2ccccc2)N2CCN(c3ccccn3)CC2)cc1Cl (configuration not stated)	?	.	?	/	.
c1ccc(-c2ccc(CN3C[C@@H]4C(c5ccccc5)C5(c6ccccc6)CC4(C5)[C@H]3c3ccccc3)cc2)cc1 (some centres not stated)	?	.	.	.	.
O=C(N/N=C/c1c(F)cccc1Cl)C(=O)N1CCCCCC1	.	.	.	.	.
CS(=O)(=O)N1N=C(c2ccccc2)CC1c1ccc2c(c1)OCO2 (configuration not stated)	.	99.0	.	.	66.3
CCS(=O)(=O)Nc1cccc(C2=NN(S(C)(=O)=O)C(c3cccs3)C2)c1 (configuration not stated)	?	.	.	.	.
CC1CCCN(C(=O)COC(=O)c2ccc[nH]c2=O)C1 (configuration not stated)	.	.	/	.	.
COc1ccccc1C(=O)NCCC(=O)N1CCN(c2ccccc2O)CC1	?	/	12µM	/	/
Cc1ccc(C(=O)NNC(=O)c2ccoc2C)s1	.	/	.	/	/
CC(C)c1ccc(/C=C/C(=O)NCCCc2ccccc2)cc1	.	.	.	.	.
COc1ccccc1N(C)S(=O)(=O)c1ccc(C(=O)Nc2nc(C)c(C(C)=O)s2)cc1	?	/	12µM	/	/

Screens from PubChem.
